Pf Dd2 growth – inhibitors of Plasmodium falciparum Dd2 growth; Potency, µM (top dose mostly 28.9 µM), inactives show at the highest dose activity, negative = inhibition, hits mostly inhibitors; P. falciparum Dd2 growth, SYBR Green, 72 h; AID 1347417; 120,000 compounds, 4.3% hits; active means well fitted inhibition curve with a large enough effect;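 further: plate controls were DMSO vehicle for no effect and reference drug for full effect; nearly all actives have a fitted effect of over 65% in size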
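Readout: SYBR Green fluorescence, 485 nm excitation, 535 nm emission, after ~16 h lysis at 37C. Before that, Dd2-infected red cells (2.5% hematocrit) grew 72 h with compound, 29 uM top final concentration.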
Active calls of the source: *; i = inactive; [ ] = dose if it differs, or a comment. The sample as a whole holds a higher share of hits than the screen did. Potency means the concentration at half of the fitted maximal effect.

SMILES	Pf Dd2 growth
Cc1cn2nc(C(=O)NCc3cccc(C(F)(F)F)c3)cc2c(=O)[nH]1	-19%
Cc1ccc(CN2CC[C@H](c3nnc(-c4ccccc4)o3)C2)cc1	10µM*
CCOc1ccc(C2c3[nH]c4ccccc4c3CCN2C(=O)CCC2CCCC2)cc1 (centres undefined)	-10%
CCOCC(=O)N1CCC2(CC1)NCCc1c2[nH]c2ccc(OC)cc12	-23%
CN1CCCCC12Cc1ccccc1CN(C(=O)c1ccccc1)C2 (centres undefined)	8.9µM*
CC[C@H]1CN2CC[C@H]1C[C@@H]2CNC(=O)c1ccc2ccccc2c1	i
COc1cc2c(cc1OC1CCCC1)NC(=O)C21CCN(c2ccnc(C)n2)CC1	13µM*
CCC(c1cccs1)N1C(=O)[C@H]2CN(S(=O)(=O)c3ccc(C(C)C)cc3)C[C@H]2C1=O (some centres undefined)	i
COc1cc(CN2CCN(Cc3cnc(SC)nc3)CC2CCO)cc(OC)c1 (centres undefined)	i
O=C(O)C1Cn2cccc2C(=O)N1Cc1cccnc1 (centres undefined)	23%
CN(Cc1cnccn1)C(=O)c1cc(CN2CCC(Cc3ccccc3)CC2)on1	6%
O=C1CN=C(c2ccccc2)c2cc(Cl)ccc2N1Cc1ccc(Cl)cc1	8.9µM*
CCn1cc(S(=O)(=O)N2CCC(Cc3nc(-c4ccncc4)n[nH]3)C2)cn1 (centres undefined)	i
Cc1ccccc1OCc1nc(C2CN(C(=O)Cc3cccc(F)c3)C2)no1	-28%
CCCn1cc(CNC(=O)c2cn(CCN)nn2)cn1	-10%
O=C(Cn1c(-c2cccs2)cc2cc(F)ccc21)NCCCN1CCN(c2ccc(F)cc2)CC1	6.3µM*
COc1ccc(C(=O)N2CCn3c(nn(-c4ccc(F)cc4F)c3=O)C2)cc1	16%
Cc1ccc(-n2nc3c(N4CCC(C(=O)NC(C)C)CC4)nnc(C)c3c2C)cc1	55%[5.79 µM]
Cc1nc(-c2ccccc2Br)cc([C@H]2CN3CC[C@H]2C[C@@H]3CNC(=O)c2ccc(C(C)(C)C)cc2)n1	3.2µM*
COCC(=O)Nc1ccc([C@H]2OCC(=O)N(Cc3ccccc3)[C@@H]2CO)cc1	-11%[44.1 µM]
O=C1NCCCCCCN(Cc2ccncc2)[C@@H]2CN(C3CCOCC3)CC[C@H]12	i
Cc1cc(CN2CCC3(C2)NC(=O)c2ccccc2O3)no1 (centres undefined)	-18%[44.1 µM]
COCCN(Cc1cccs1)C(=O)CN1CC2CC(C1)[C@H]1CCCC(=O)N1C2 (some centres undefined)	-1%
CSc1nc(Nc2cccc(C)c2)c(C#N)c(-c2ccccc2)n1	2%
O=C(Nc1ccc2ncnc(N3CCCCC3)c2c1)c1ccsc1	i
SMILES	Pf Dd2 growth
CCC1(N2CCN(C(=O)COc3ccc(Cl)cc3C)CC2)CCN(C(=O)NC)C1 (centres undefined)	-35%
CS(=O)(=O)N[C@H]1[C@H](O)[C@H](O)C[C@@H]1c1ccccc1	-6%[44.1 µM]
O=C(c1cc[nH]c(=O)c1)N1C[C@@H](CO)[C@H](c2ccccn2)C1	-4%
COCc1cc(C[C@@H]2CC[C@H](O)[C@@H](CNCc3ccccc3)O2)no1	i
CNC(=O)[C@@H]1CN(C(=O)c2c[nH]c3ccccc23)C[C@H]1C1CCN(C)CC1	7%
C[C@H]1[C@@H]2[C@@H](O)C([C@H](C)C(=O)N(C)CCC#N)CC[C@@]2(C)CC[C@@H]1NC(=O)c1ccncc1 (some centres undefined)	-12%[44.1 µM]
Cc1cccc(C(=O)N2[C@@H]3CC[C@H]2CC(NC(=O)c2ccncc2)C3)c1 (some centres undefined)	i
COc1ccc(C2NC(=O)N(CC3CC3)C3=C2C(=O)OC3)cc1 (centres undefined)	-10%
Cc1noc2c(NCCc3ccccn3)cc(-c3ccccn3)nc12	-10%[44.1 µM]
CCCOc1ccc(C2c3c(-c4c(C)cc(C)cc4O)n[nH]c3C(=O)N2CCO)cc1 (centres undefined)	i
O=C(NC1CCN(c2cc(-c3ccc(Cl)cc3)[nH]n2)C1)c1ccc2[nH]ccc2c1 (centres undefined)	i
N#Cc1ccccc1CN1CCNc2nc(COc3ccccc3)n(Cc3ccccc3)c2C1=O	i
Cc1cccc(C)c1-c1nc(C(=O)NCc2ccsc2)n2ccccc12	8.9µM*
CCc1cccc(-n2c(=O)c3cccnc3n2CC(=O)Nc2c(C)cc(C)cc2C)c1	-4%
C#CCNC(=O)C1CN(c2ccc(F)cc2)C(=O)N1 (centres undefined)	23%[44.1 µM]
COc1ccc(CN2CC[C@H](c3nnc(-c4ccncc4)o3)C2)cc1	i
c1ccc(C2(c3nc(C4CCOC4)no3)CCCCC2)cc1 (centres undefined)	-20%
CCc1nc2c(c(-c3ccc(OC)cc3)n1)CCN(Cc1cccc(NC(C)=O)c1)CC2	13µM*
Cc1noc(C)c1C(=O)N1CCN(C2CCNCC2)C(=O)C1	28%
O=C(Nc1ccccc1)[C@H]1CN2CCC1C[C@@H]2Cn1cc(C2(O)CCCCC2)nn1 (some centres undefined)	i
CN1CCC(Cn2ccc3c(N4CCOCC4)nc(-c4ccc5cn[nH]c5c4)cc32)CC1	3.5µM*
CCN1c2cc(C(=O)N3CCN(C4CCCCC4)CC3)ccc2C(=O)N2CCCCC21 (centres undefined)	i
Cc1ncccc1C(=O)N1CCC(N2C(=O)C3(CCCC3)C2c2ccccc2)CC1 (centres undefined)	i
Cc1cc(C(=O)N2CCC(Oc3ccc(C(=O)NC4CCCC4)cc3Cl)CC2)n(C)n1	i
O=C(NCC1CN(Cc2cccnc2)CC12CN(c1ccccc1)C2)C1CC1 (centres undefined)	i
SMILES	Pf Dd2 growth
O=C(NCc1ccc(F)cc1)c1nc(-c2ccc(Cl)nc2)c2cnccn12	7.9µM*
O=C(NCc1ccc(F)cc1)c1nc(-c2ccccc2)c2cnccn12	4µM*
CC(=O)c1ccc(NC(=O)O[C@@H]2CO[C@H]3[C@@H]2OC[C@@H]3NC(=O)Nc2ccccc2)cc1	i
COc1ccc(-c2ccc3c(N)c(C(=O)Nc4ccc(C(F)(F)F)cc4)sc3n2)cc1OC	i
CC1(C)CN(C(=O)c2ccc(Oc3ccccc3)o2)CC1(C)O (centres undefined)	-22%
COc1ccc(CNC(=O)[C@@H]2Cc3nc[nH]c3CN2Cc2ccc(Cl)cc2)cc1	13µM*
CN1CCC2(CCC1=O)CN(S(=O)(=O)c1cn(C)cn1)CCN2C (centres undefined)	10%
COc1cc(SC)ccc1C(=O)N[C@H]1C[C@@](O)(C(=O)NCCC(N)=O)C[C@@H](O)[C@@H]1O	-4%
COc1cc2c(cc1Oc1ccccc1)NC(=O)C21CCN(c2ncc(F)cn2)CC1	4.5µM*
COc1ccc2[nH]c3c(c2c1)CCN(C)C31CCN(C(=O)C2CCCC2)CC1	i
CCn1cc(S(=O)(=O)N2CCC3(CC2)CCC(O)(CN(C)C)CC3)cn1	-23%
CC1=C[C@@H](CNC(=O)Nc2ccccc2)[C@H](C(C)C)C[C@H]1CC(=O)NCc1cccnc1	i
COc1cccc(-c2nc(C3CC(=O)N(C4CCCCC4)C3)no2)c1 (centres undefined)	39%
O=C(Cc1cccc(F)c1)N1CC(Oc2ccc(-c3nc(-c4ccccc4)no3)cc2)C1	19%[5.79 µM]
CN(C)CCNC(=O)c1ccc2nc(CCc3ccccc3)oc2c1	23%
c1ccc(Cn2ccnc2C2CCN(c3ncnc4ccsc34)CC2)nc1	-2%
COc1cc(C(=O)N2CCc3c([nH]c4ccccc34)C2c2ccc(F)cc2)cc(OC)c1OC (centres undefined)	4.5µM*
Cc1cccc(C(=O)Nc2cccc(C3OC(=O)N(Cc4ccccc4)C3C(=O)NCC(C)C)c2)c1 (centres undefined)	-8%

Screening results as filed in PubChem BioAssay.
